In PubChem BioAssay (Tox21):
A number with no mark means an inactive call. Inconclusive results are not listed. Entries that show only a call come without a potency. Calls of active or inactive are those of the source. Unless noted, calls follow the shape of the dose curve; as a rule, active = well fitted curve in the direction sought with a large enough effect in the repeat runs; inconclusive = weak or mixed curves; inactive = no such curve, though single readings can be large; an effect the other way counts as inactive or inconclusive.

How the values were obtained:
[1] = qHTS assay to identify small molecule antagonists of the estrogen related receptor (ERR) signaling pathway from Tox21 library - cell viability counter screen (AID 1224834); also: nearly all actives have a fitted effect of over 30% in size
Method in brief: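 Viability readout (CellTiter-Fluor fluorescence, 30 min at 37 C) multiplexed with the ERR assay; cells treated 17.5 h at 37 C with compounds delivered in DMSO.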

[2] = target: Luciferin 4-monooxygenase (Photinus pyralis) (UniProt P08659); test: qHTS assay to identify small molecule inhibitors of firefly luciferase (AID 1224835); also: nearly all actives have a fitted effect of over 25% in size; also: potency is read from the fitted curve at half-maximal effect
Luciferin 4-monooxygenase (Photinus pyralis), sequence (P08659 whole entry, looked up): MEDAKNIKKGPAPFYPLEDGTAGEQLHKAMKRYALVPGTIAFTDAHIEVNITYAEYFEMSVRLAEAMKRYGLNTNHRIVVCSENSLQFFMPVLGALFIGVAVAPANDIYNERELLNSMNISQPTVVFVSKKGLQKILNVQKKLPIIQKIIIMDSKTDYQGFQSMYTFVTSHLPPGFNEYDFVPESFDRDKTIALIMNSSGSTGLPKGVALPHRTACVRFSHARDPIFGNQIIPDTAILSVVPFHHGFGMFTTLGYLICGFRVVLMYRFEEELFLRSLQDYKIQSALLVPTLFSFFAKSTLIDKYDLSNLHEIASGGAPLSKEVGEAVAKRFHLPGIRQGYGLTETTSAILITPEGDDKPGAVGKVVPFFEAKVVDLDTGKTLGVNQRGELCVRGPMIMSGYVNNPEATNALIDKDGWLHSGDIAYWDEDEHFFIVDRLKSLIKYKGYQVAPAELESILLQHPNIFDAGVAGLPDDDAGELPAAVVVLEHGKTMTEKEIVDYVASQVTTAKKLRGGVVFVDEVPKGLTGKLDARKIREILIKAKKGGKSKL
Method in brief: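 Inhibition of purified Photinus luciferase is measured by luminescence. Substrate levels (D-luciferin, ATP) sit at their KM values. Each compound is tested in a concentration series.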

[3] = qHTS assay to identify small molecule agonists of the constitutive androstane receptor (CAR) signaling pathway - cell viability counter screen (AID 1224836); also: nearly all actives have a fitted effect of over 45% in size
Method in brief: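 Compound titrations (15 concentrations) went onto HepG2-CYP2B6-hCAR cells 4 h after seeding, alongside PK11195 at a final 0.75 uM; a 23 h, 37 C/5% CO2 incubation preceded CellTiter-Fluor viability measurement.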

[4] = qHTS assay to identify small molecule antagonists of the constitutive androstane receptor (CAR) signaling pathway - cell viability counter screen (AID 1224837); also: nearly all actives have a fitted effect of over 45% in size
Method in brief: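 Fluorescence from CellTiter-Fluor served as the viability signal. Human hepatoma HepG2 cells stably bearing hCAR and CYP2B6-2.2kb received compound plus CITCO (50 nM final) for 23 hr.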

[5] = target: Nuclear receptor subfamily 1 group I member 3 (Homo sapiens) (UniProt Q14994); test: qHTS assay to identify small molecule antagonists of the constitutive androstane receptor (CAR) signaling pathway (AID 1224838);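 also: HepG2 cells stably expressing hCAR with CYP2B6 luciferase reporter stimulated by CITCO; nearly all actives have a fitted effect of over 40% in size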
Nuclear receptor subfamily 1 group I member 3 (Homo sapiens), sequence (Q14994 whole entry, looked up): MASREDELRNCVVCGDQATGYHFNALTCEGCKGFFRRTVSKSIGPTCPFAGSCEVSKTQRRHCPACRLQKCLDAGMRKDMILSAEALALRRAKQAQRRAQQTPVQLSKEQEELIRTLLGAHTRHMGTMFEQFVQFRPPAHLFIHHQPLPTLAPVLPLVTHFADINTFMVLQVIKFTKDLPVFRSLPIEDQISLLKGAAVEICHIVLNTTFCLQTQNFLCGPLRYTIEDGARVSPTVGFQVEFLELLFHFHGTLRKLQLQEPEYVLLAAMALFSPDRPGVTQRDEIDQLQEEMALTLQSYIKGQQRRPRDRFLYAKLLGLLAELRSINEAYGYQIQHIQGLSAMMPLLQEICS
Method in brief: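 Quantitative HTS in double-stable HepG2-CYP2B6-hCAR cells. After 4 h plating, cells get compound (15 concentrations) and CITCO at 50 nM final, incubate 24 h at 37 C, then ONE-Glo luminescence is read.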

[6] = target: Nuclear receptor subfamily 1 group I member 3 (Homo sapiens) (UniProt Q14994); test: qHTS assay to identify small molecule agonists of the constitutive androstane receptor (CAR) signaling pathway (AID 1224839); also: nearly all actives have a fitted effect of over 15% in size; also: potency is read from the fitted curve at half-maximal effect;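 as to activation: HepG2 cells stably carrying human CAR and a CYP2B6 luciferase reporter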
Method in brief: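 In this screen, CAR-driven CYP2B6 promoter activity is measured by luminescence in HepG2-CYP2B6-hCAR cells after 24 h with test compounds and 0.75 uM PK11195 (final concentration).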

[7] = qHTS assay to identify small molecule antagonists of the estrogen related receptor signaling pathway with the pleiotropic PPARgamma coactivator (PGC) from Tox21 10K library - cell viability counter screen (AID 1224840; active = well fitted cell-killing curve with a large enough effect in the repeat runs, not every such curve was filed as active; also: nearly all actives have a fitted effect of over 40% in size)
Method in brief: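 Compounds in DMSO, alongside positive and negative controls, were pinned onto PGC/ERR cells (2,000 per well). Exposure lasted 17.5 hours at 37 C, followed by a 30-minute CellTiter-Fluor incubation and fluorescence reading.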

[8] = qHTS assay to identify small molecule agonists of the hypoxia (HIF-1) signaling pathway - cell viability counter screen (AID 1224844; calls by dose curve; also: nearly all actives have a fitted effect of over 50% in size)
Method in brief: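 Luminescent ATP content (CellTiter-Glo, 30 min, room temperature) served as the viability measure in HRE-bla ME-180 cells exposed to compounds for 17 hrs in low-serum medium (0.5% dialyzed FBS).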

[9] = qHTS assay to identify small molecule agonists of H2AX (AID 1224845; active = well fitted activation curve with a large enough effect in the signal ratio in the repeat runs, not every such curve was filed as active; the % refers to the signal ratio)
Method in brief: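 Phospho-H2AX Ser139 measured by HTRF (ex 320 nm; em 665 and 620 nm) after 24 hr antibody incubation. Compounds, 15 concentrations, 0.76% DMSO, were applied to CHO-K1 cells for 3hr at 37C before lysis.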

[10] = qHTS assay to identify small molecule agonists of the hypoxia (HIF-1) signaling pathway (AID 1224846; active = well fitted activation curve with a large enough effect in the signal ratio in the repeat runs, not every such curve was filed as active; the % refers to the signal ratio)
Method in brief: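 Measured by blue/green FRET after loading CCF4-AM: beta-lactamase expressed from a hypoxia response element in ME-180 cells. Test agents were delivered in DMSO and left 17 hrs; cells had been plated 5 hrs earlier in low-serum (0.5% dialyzed FBS) medium.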

[11] = qHTS assay to identify small molecule agonists of H2AX - cell viability counter screen (AID 1224847; calls by dose curve; also: top concentration of the series differs between compounds; nearly all actives have a fitted effect of over 30% in size)
Method in brief: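 Read-out: CellTiter-Glo luminescence, 30 min RT. Cells: wild-type CHO-K1, 1000/well, 10% FBS, plated overnight at 37C. Treatment: 15 concentrations, 3 hr, 37C, 0.76% DMSO.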

[12] = qHTS RealTime-Glo MT Cell Viability Assay in HEK293 cells - 32 hour (AID 1224868); also: top concentration of the series differs between compounds; nearly all actives have a fitted effect of over 50% in size
Method in brief: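 Quantitative high-throughput screen of the Tox21 10K library in HEK293: cells and RealTime-Glo reagents plated together, compound added at 5 h, luminescence monitored through 40 h at 37 C.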

[13] = A CellTox Green Cytotoxicity Assay to monitor cytotoxicity in HEK293 cells - 0 hour (AID 1224869); also: nearly all actives have a fitted effect of over 50% in size
Method in brief: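 Each value comes from one timepoint of a single continuous run in which HEK293 cells with CellTox Green were exposed to compound for up to 40 h at 37 C, dye fluorescence rising with cell death.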

[14] = qHTS RealTime-Glo MT Cell Viability Assay in HepG2 cells - 40 hour (AID 1224870); also: nearly all actives have a fitted effect of over 50% in size
Method in brief: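 Real-time viability: cells seeded at 600 per well together with NanoLuc and cell-permeant prosubstrate, compounds added after 5 h incubation. Luminescence tracked at 0, 8, 16, 24, 32 and 40 h of exposure.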

[15] = qHTS RealTime-Glo MT Cell Viability Assay in HepG2 cells - 24 hour (AID 1224867); also: nearly all actives have a fitted effect of over 50% in size
Method in brief: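 Compound treatment began 5 h after plating HepG2 cells (600/well) with NanoLuc luciferase and prosubstrate. Plates stayed at 37 C for 40 h; luminescence was captured at six time points, 0 h through 40 h.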

[16] = qHTS assay to identify small molecule antagonists of the estrogen related receptor signaling pathway with the pleiotropic PPARgamma coactivator (PGC) from Tox21 10K library (AID 1224841; call rule not given here)
Method in brief: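 Compound exposure ran 18 hours at 37 C in PGC/ERR cells (2,000/well) that had first rested 6 hours in a 37 C/5% CO2 incubator. Luciferase activity was then detected with One-Glo after a 30-minute room-temperature step.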

[17] = qHTS assay to identify small molecule agonists of the estrogen related receptor signaling pathway with the pleiotropic PPARgamma coactivator (PGC) from Tox21 10K library (AID 1224842); also: nearly all actives have a fitted effect of over 15% in size
Method in brief: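 Luminescence from One-Glo (30 min, room temperature) measured after PGC/ERR cells had 18 h at 37 C with pinned compound (23 nL in DMSO). Cells had been seeded at 2,000 per well and pre-incubated 6 h.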

[18] = qHTS assay to identify small molecule agonists of the estrogen related receptor (ERR) signaling pathway from Tox21 library (AID 1224849; calls by dose curve; also: nearly all actives have a fitted effect of over 15% in size); conditions: ERR reporter cell line, ONE-Glo luciferase, 18 h; at 92.4 µM (top of the series) unless noted
Method in brief: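 We plated ERR reporter cells, waited 6 h, added compounds in DMSO by pin tool and incubated them 18 h at 37 C. ONE-Glo was then added and luminescence read after 30 min.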

[19] = target: Thyrotropin receptor (Homo sapiens) (UniProt P16473); test: qHTS assay to identify small molecule agonists of the thyroid stimulating hormone receptor (TSHR) signaling pathway (AID 1224843; calls by dose curve; also: nearly all actives have a fitted effect of over 45% in size)
Thyrotropin receptor (Homo sapiens), sequence (P16473 whole entry, looked up): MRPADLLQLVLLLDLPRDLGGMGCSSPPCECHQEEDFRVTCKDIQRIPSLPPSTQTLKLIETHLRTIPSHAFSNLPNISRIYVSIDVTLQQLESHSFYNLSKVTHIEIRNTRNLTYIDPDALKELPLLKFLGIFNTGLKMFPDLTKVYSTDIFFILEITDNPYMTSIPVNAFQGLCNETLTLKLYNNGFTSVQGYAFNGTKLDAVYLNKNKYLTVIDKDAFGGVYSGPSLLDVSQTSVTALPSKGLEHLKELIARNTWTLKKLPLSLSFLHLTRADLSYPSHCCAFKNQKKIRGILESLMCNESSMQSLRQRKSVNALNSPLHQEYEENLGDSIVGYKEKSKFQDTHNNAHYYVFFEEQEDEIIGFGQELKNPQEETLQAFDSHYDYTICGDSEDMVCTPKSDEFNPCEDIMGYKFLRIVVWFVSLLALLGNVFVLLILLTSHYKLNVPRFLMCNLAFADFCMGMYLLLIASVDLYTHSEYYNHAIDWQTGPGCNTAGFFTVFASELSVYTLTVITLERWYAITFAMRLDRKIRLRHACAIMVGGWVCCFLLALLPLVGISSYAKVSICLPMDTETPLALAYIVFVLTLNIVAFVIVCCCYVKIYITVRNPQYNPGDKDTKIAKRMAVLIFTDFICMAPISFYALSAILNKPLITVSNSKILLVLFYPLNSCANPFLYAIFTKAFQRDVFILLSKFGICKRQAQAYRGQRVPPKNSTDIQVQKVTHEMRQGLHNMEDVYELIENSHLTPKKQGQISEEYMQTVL
Method in brief: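 Screening of the Tox21 10K collection used HEK293 cells engineered with TSHR at 800 cells per well. After a 30-min room-temperature compound exposure, HTRF cAMP reagents were added and fluorescence recorded 1 h later.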

[20] = qHTS assay to identify small molecule antagonists of the estrogen related receptor (ERR) signaling pathway from Tox21 library (AID 1224848); also: nearly all actives have a fitted effect of over 50% in size
Method in brief: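 Antagonist-mode screen of the Tox21 10K library in an NTP-provided ERR reporter cell line; 18 h compound exposure at 37 C, luminescence measured with ONE-Glo.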

| SMILES | Potency [1] | Potency [2] | Potency [3] | Potency [4] | Potency [5] | Potency [6] | Potency [7] | Potency [8] | Potency [9] | outcome [10] | Potency [11] | Potency [12] | Potency [13] | Potency [14] | Potency [15] | Potency [16] | outcome [17] | activity change, positive = activation [18] [%] | Potency [19] | Potency [20] |
| --- | --- | --- | --- | --- | --- | --- | --- | --- | --- | --- | --- | --- | --- | --- | --- | --- | --- | --- | --- | --- |
| CC1CN1P(=O)(N1CC1C)N1CC1C (stereo not given) | inactive | inactive | inactive | inactive | inactive | inactive | inactive | inactive | inactive | inactive | inactive | inactive | inactive | inactive | – | – | – | – | – | – |
| CCOC(=O)N(C)C(=O)CSP(=S)(OCC)OCC | inactive | inactive | inactive | inactive | inactive | 34.4 µM (active) | inactive | inactive | inactive | inactive | inactive | inactive | inactive | inactive | inactive | – | – | – | – | – |
| COC(=O)C(C)Oc1ccc(Oc2ccc(Cl)cc2Cl)cc1 (stereo not given) | inactive | inactive | inactive | – | inactive | inactive | inactive | inactive | inactive | inactive | inactive | inactive | inactive | inactive | inactive | inactive | inactive | -14.6 | – | – |
| OCCBr | inactive | inactive | inactive | inactive | – | – | inactive | inactive | inactive | inactive | inactive | inactive | inactive | inactive | inactive | – | – | – | inactive | – |
| COC(C)(C)C | inactive | inactive | inactive | inactive | – | – | inactive | inactive | inactive | inactive | inactive | inactive | inactive | inactive | inactive | – | – | – | inactive | – |
| O=NN1CCCCC1 | inactive | inactive | inactive | – | inactive | inactive | inactive | inactive | inactive | inactive | inactive | inactive | inactive | inactive | inactive | – | – | – | inactive | – |
| CCCCOC(=O)c1ccccc1N | inactive | 40.1 µM (active) | inactive | inactive | – | – | inactive | – | inactive | inactive | – | inactive | inactive | inactive | inactive | – | – | – | – | – |
| CC1CCC(=O)O1 (stereo not given) | inactive | inactive | inactive | – | – | – | inactive | inactive | inactive | inactive | inactive | inactive | inactive | inactive | inactive | inactive | inactive | -6.79 | inactive | inactive |
| CCCCP(CCCC)CCCC | inactive | inactive | inactive | – | – | – | inactive | inactive | inactive | inactive | inactive | inactive | inactive | inactive | inactive | – | – | – | inactive | – |
